Measurements: PubChem BioAssay AID1259415 (National Center for Advancing Translational Sciences (NCATS), 2018)
Among all 410,000 compounds or so, about 18,000 (4.4%) were called active. Roughly 7% stayed inconclusive and do not appear here. No stated cut-off is given here; in the data, active means activity change below about -60%; inconclusive means no clear call, values can overlap the other calls; inactive means above about -39%. What follows is part of a selection rich in actives, with near analogues and random picks from the rest.
On the % scale 0 is the no-effect control and ±100 the full control effect.

Assay: qHTS Assay for inhibitors of the human cytomegalovirus (HCMV)
Conditions: HFF cells, HCMV-luciferase reporter, 72 h; at 57.5 µM; stronger effect = lower value
Procedure, shortened: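 Inhibition of viral replication was scored as loss of reporter luminescence in HFFs infected with HCMV-luciferase (MOI 1 PFU/cell) for 72 h; compounds tested at 2 doses, normalized to buffer and Salinomycin controls.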
For `COc1ccc(CN2C(=O)C(NC(=O)c3cccc(C)c3)(C(F)(F)F)N=C2c2ccccc2)cc1` (stereo not drawn), the activity change, negative = inhibition was -8.44% (inactive). In the case of `C=CCN(CC=C)S(=O)(=O)c1ccc(C(=O)Nc2nc3c(s2)CCc2ccccc2-3)cc1`, the activity change, negative = inhibition is reported as -86.4% (active). With `O=C(NCCc1ccc(Cl)cc1)c1ccc2nc(CCc3ccccc3)oc2c1` the activity change, negative = inhibition was 44.3% (inactive). For `Cc1cccc(OCC(=O)NCCNC(=O)c2cccnc2)c1`, the activity change, negative = inhibition was -66.9% (active). With `C=CCOc1ccc(C(=O)Nc2ccccc2C(=O)N2CCCC2)cc1` the activity change, negative = inhibition was 3.09% (inactive). For `CCOC(=O)Nc1ccc2c(c1)N(C(=O)CCCl)c1ccccc1[S@]2=O`, the activity change, negative = inhibition was -102% (active). With `CCOC(=O)C1=C(C)NC(C)=C(C(=O)OCC)C1C1=COCCO1` the activity change, negative = inhibition was 42.6% (inactive). For `Cc1ccc(NC(=O)NNC(=O)c2sccc2-n2cccc2)cc1`, the activity change, negative = inhibition was -19% (inactive). For `CCOc1ccc(N(CC)S(=O)(=O)N2CCCC(C(=O)Nc3ccc(C(C)=O)cc3)C2)cc1` (stereo not drawn), the activity change, negative = inhibition was 11.4% (inactive). With `CCOc1ccc(C2C(C(=O)Nc3ccc(Cl)cc3)=C(C)Nc3nc(C(F)(F)F)nn32)cc1` (stereo not drawn) the activity change, negative = inhibition was -84.1% (active). For `COc1cccc(NC(=O)COC(=O)c2ccc3ccccc3n2)c1`, the activity change, negative = inhibition was 78.4% (inactive). For `COc1ccc(OC)c(NC(=O)C2(C)CCN2C(=O)Cc2ccccc2)c1` (stereo not drawn), the activity change, negative = inhibition was -33.9% (inactive). In the case of `COC(=O)c1c(NC(=O)CCCOc2ccccc2)sc2c1CCC(C)C2` (stereo not drawn), the activity change, negative = inhibition is reported as 5.16% (inactive). With `O=C(COC(=O)c1cc([N+](=O)[O-])ccc1NCc1ccccc1)NC1CCCCC1` the activity change, negative = inhibition was -19.2% (inactive). With `COc1ccccc1N1CCN(CCCNC(=O)c2cnn(-c3ccccc3Cl)c2C2CCN(C(=O)OC(C)(C)C)CC2)CC1` the activity change, negative = inhibition was -12.2% (inactive). For `O=C1C(C=NCC2CCCO2)=C(O)c2ccccc21` (stereo not drawn), the activity change, negative = inhibition was 69.7% (inactive). With `COC(=O)c1ccc(OC)c(Cn2c(=O)n(Cc3ccccc3)c(=O)c3c2c2cc(OC)ccc2n3C)c1` the activity change, negative = inhibition was 7.51% (inactive). For `Cc1nn(C(C)C(=O)Nc2ccc(C(C)C)cc2)c(=O)c2c1sc1ccccc12` (stereo not drawn), the activity change, negative = inhibition was -9.99% (inactive). For `CC[C@H](C)[C@H]1CNC(=O)C(=O)N1CC1CCN(CCc2ccc(OC)c(OC)c2)CC1`, the activity change, negative = inhibition was 15.6% (inactive). For `CCc1ccc(CNC(=O)c2ccc(CS(=O)c3ccc(Br)cc3)o2)cc1` (stereo not drawn), the activity change, negative = inhibition was 10.6% (inactive). In the case of `O=C1CSc2ccc(S(=O)(=O)NCc3ccccc3)cc2N1`, the activity change, negative = inhibition is reported as 0% (inactive). For `O=C(NCc1ccco1)O[C@H]1CC[C@@]23CCCN2C(=O)CCC[C@H]3[C@H]1Cc1ccccc1`, the activity change, negative = inhibition was 13.9% (inactive). In the case of `CCOC(=O)C1=C(CC)Nc2ccccc2N=C1N`, the activity change, negative = inhibition is reported as 40.2% (inactive).
